# PubChem BioAssay (NCI)
# Compounds without any hit were thinned out: in the full panel of roughly 83,000, 20% have a hit.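 Single-concentration screen, 48 h exposure, 96-well plates. Endpoint: percent growth. Below 10 = active.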 A number with no mark means an inactive call. Calls of active or inactive are those of the source.
# Legend:
# Experiment in all cases: NCI-60 one-dose screen, 48 h (100 = growth as untreated, 0 = no growth, -100 = all killed)
# Details in all cases: 10 µM
# NCI-H23 lung = system: NCI-H23 lung
# NCI-H226 lung = system: NCI-H226 lung
# NCI-H322M lung = system: NCI-H322M lung
# HOP-62 NSCLC = system: HOP-62 NSCLC
# NCI-H460 lung = system: NCI-H460 lung
# NCI-H522 lung = system: NCI-H522 lung
# A549/ATCC NSCLC = system: A549/ATCC NSCLC
# 786-0 renal = system: 786-0 renal
# COLO 205 colon = system: COLO 205 colon
# DU-145 prostate = system: DU-145 prostate
# K-562 leukemia = system: K-562 leukemia
# MALME-3M melanoma = system: MALME-3M melanoma
# MDA-MB-231 breast = system: MDA-MB-231 breast
# RXF 393 renal = system: RXF 393 renal
# SF-295 CNS = system: SF-295 CNS
# SF-539 CNS = system: SF-539 CNS
# UACC-257 melanoma = system: UACC-257 melanoma
# M14 melanoma = system: M14 melanoma
# HCT-15 colon = system: HCT-15 colon
# SF-268 CNS = system: SF-268 CNS
Compound,growth (NCI-H23 lung),growth (NCI-H226 lung),growth (NCI-H322M lung),growth (HOP-62 NSCLC),growth (NCI-H460 lung),growth (NCI-H522 lung),growth (A549/ATCC NSCLC),growth (786-0 renal),growth (COLO 205 colon),growth (DU-145 prostate),growth (K-562 leukemia),growth (MALME-3M melanoma),growth (MDA-MB-231 breast),growth (RXF 393 renal),growth (SF-295 CNS),growth (SF-539 CNS),growth (UACC-257 melanoma),growth (M14 melanoma),growth (HCT-15 colon),growth (SF-268 CNS)
COc1ccc(-c2nc3ccccn3c2-c2nnc(-c3cc(OC)c(OC)c(OC)c3)o2)cc1,72.5%,60.3%,57.3%,37.1%,21.6%,44.8%,60.9%,60.3%,53.3%,66.4%,102%,51.5%,46.9%,74.3%,64.9%,52.8%,84.2%,75.7%,71.6%,
Cc1cc(N(CCCNc2ccnc3cc(Cl)ccc23)Cc2ccc3c(c2)OCO3)nc(N2CCCCC2)n1,6.38% (active),38.1%,-5.02% (active),-45.1% (active),-30.8% (active),-43.9% (active),-32.8% (active),-91.5% (active),-78.7% (active),11.1%,-45.5% (active),-81.6% (active),-47.2% (active),-74.5% (active),-67.6% (active),-87.7% (active),,-86% (active),-78.3% (active),3.28% (active)
CC(C)=CCc1cc(O)cc2c1OC(C=C(C)C)C1=C2C(=O)C2=C(NCCS2(=O)=O)C1=O (stereo not drawn),-48.7% (active),-17.6% (active),-17.5% (active),-12.6% (active),3.29% (active),-20.6% (active),2.33% (active),22.9%,-61.3% (active),-95.3% (active),2.31% (active),-92.9% (active),-8.67% (active),-2.85% (active),45.9%,-50.5% (active),,-87.2% (active),28.4%,-1.83% (active)
Cc1cc(Cl)nc(N(CCCNc2ccnc3cc(Cl)ccc23)Cc2cccs2)n1,-12.9% (active),41.1%,29.7%,23.1%,7.09% (active),-0.273% (active),18.1%,17.4%,-73.3% (active),30.7%,-11.7% (active),-30% (active),17.2%,0.398% (active),13.1%,3.33% (active),,-7.28% (active),8.59% (active),38.6%
O=C1/C(=C\c2ccc(Br)cc2)CN(C(=O)c2ccccc2F)C/C1=C\c1ccc(Br)cc1,23.5%,-30.3% (active),60.7%,-7.85% (active),43.3%,-1.44% (active),2.51% (active),-52.4% (active),5.27% (active),6.51% (active),1.26% (active),-2.95% (active),-4.72% (active),-76.6% (active),-19.9% (active),3.38% (active),30.6%,-47.8% (active),5.63% (active),4.14% (active)
Clc1ccc(Nc2ccnc(NCCNc3ccnc4cc(Cl)ccc34)n2)cc1,47.6%,63.3%,20.1%,66.7%,7.77% (active),-34.5% (active),10.8%,-62% (active),-91% (active),36%,-54.6% (active),-83.6% (active),-20.4% (active),0.0582% (active),-58.9% (active),-94.5% (active),,-86.8% (active),3.75% (active),-10.7% (active)
Clc1ccc2c(NCCCNc3nccc(Nc4ccc(Br)cc4)n3)ccnc2c1,46.8%,90.1%,-19.9% (active),1.45% (active),-45.9% (active),-83.2% (active),-71.7% (active),-98.9% (active),-84.3% (active),9.83% (active),-68.8% (active),-83.8% (active),-90% (active),-92.7% (active),-84.9% (active),-93.1% (active),,-83.6% (active),-65.8% (active),-84.3% (active)
CCN(CC)CCNc1ccc(CO)c2oc3cc(Cl)ccc3c(=O)c12,87.2%,95.7%,97.4%,88.4%,88.2%,77.9%,90.4%,76%,68.4%,108%,81.8%,112%,83.7%,73.3%,97.9%,88.8%,-0.905% (active),60.3%,81%,
